Bioassay records (PubChem)
Many of the other results were omitted from the sample, so hits are more common in it than they were.
MITF inh: blocks MITF activity. TRPM1 promoter luciferase, luminescence, 24 h. inhibition, % (test concentration not listed). 0.28% of 37,000 active; in the data active = inhibition above about 85%; inconclusive = no clear call, values can overlap the other calls; inactive = below about 68%;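 note: human melanocyte line stably carrying TRPM1 promoter luciferase reporter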
Hedgehog inh: blocks Sonic Hedgehog signaling. 2.1% of 22,000 active. Shh-LIGHT2 Gli-luciferase reporter, 30 h. inhibition, % (no concentration beside the values);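 active = mean inhibition across valid replicates above about 65%, limit read from the data; inconclusive = mean under the limit, yet half or more replicates past it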;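 note: pathway switched on by Shh-conditioned medium diluted 1 in 25 in low serum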
BJeLR viability: compounds reducing viability of BJeLR cells; BJeLR fibroblasts viability, CellTiterGlo ATP luminescence, 48 h; HRASV12, hTERT and SV40 LT/ST transformed; viability loss activity score, % (no concentration beside the values); 0.64% of 30,000 active; AID 2275; in the data active = viability loss activity score above about 50%; inconclusive = no clear call, values can overlap the other calls; inactive = below about 35%;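 note: higher score means fewer live cells and less ATP luminescence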
YB-1 expr inh: YB-1 expression inhibition. AID 434959. U2OS, qRT-PCR YB-1 vs CDIP delta delta Cp, 16 h; stronger effect = higher value; zero = DMSO, each unit about twofold. 0.37% of 30,000 active. delta delta Cp (YB-1 minus CDIP) (test concentration not listed);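 active = delta delta Cp rounded down to an integer at or above 3, about 3 SD of DMSO wells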;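 note: higher means less YB-1 transcript or more CDIP transcript relative to DMSO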
The depositor's hits bear a star; ? = inconclusive; / = not tested or not shown; ! = not active in a repeat.

SMILES	MITF inh	Hedgehog inh	BJeLR viability	YB-1 expr inh
Cn1cccc1/C=C1\CCc2ccccc2C1=O	/	/	73*	/
CC1(C)C(=O)C=C[C@@]2(C)C1C=C[C@]1(C)C2CC[C@@]2(C)[C@H](c3ccoc3)OC(=O)C3OC321 (stereo partly specified)	101*	-331	12	-0.44
O=C1C=CC(=O)c2c(O)c(Cl)c(Cl)c(O)c21	60	44	54*	-0.43
Cc1cc(Cl)ccc1N=C(N)NN	17	28	-4	-0.4
COc1cc2occ(-c3ccc(O[C@@H]4O[C@H](CO[C@@H]5OC[C@](O)(CO)[C@H]5O)[C@@H](O)[C@H](O)[C@H]4O)cc3)c(=O)c2c(O)c1OC	5	-13	0	-0.44
COc1ccc2cc3cc(C(=O)NCCN(C)C)oc3nc2c1	/	/	-1	/
C[C@H]1CN([C@@H](C)CO)C(=O)c2cc(NC(=O)C3CCCCC3)ccc2O[C@@H]1CN(C)C(=O)Nc1cccc2ccccc12	-1	-37	3	0.016
COc1ccc(Cl)cc1NC(=O)C(C)n1cc([N+](=O)[O-])cn1 (stereo unspecified)	16	/	/	/
O=C(c1ccc(Cl)cc1)N1CCN(C(c2ccccc2)c2ccccc2)CC1	/	/	2	/
C[C@]12CC[C@@H]3c4ccc(O)cc4CC[C@H]3[C@@H]1CCC2=O	8	73*	8	0.13
CC(C)S(=O)(=O)c1csc(NC(=O)Nc2cc(C(F)(F)F)cc(C(F)(F)F)c2)c1Cl	65	106*	28	-0.28
C[C@@H]1CCCCO[C@H](CN(C)Cc2ccc(C(F)(F)F)cc2)[C@@H](C)CN([C@H](C)CO)C(=O)c2cc(NC(=O)C3CCCCC3)ccc2O1	20	66*	/	-0.5
CCCCNc1c(C(=O)OCC)c(C)nc2c1cnn2CC	-23	-34	80*	0.16
CN/C(=C/[N+](=O)[O-])NCCSCc1csc(CN(C)C)n1	0	-6	4	3.8*
C[C@H](CO)N1C[C@H](C)[C@H](CN(C)C(=O)Nc2cccc3ccccc23)Oc2c(NC(=O)c3ccc(-c4nccs4)cc3)cccc2C1=O	-19	-25	5	0.55
CN(C)c1nc(Oc2ccc(=O)n(C)n2)nc(N2CCCCC2)n1	/	/	-7	/
C[C@H](CO)N1C[C@H](C)[C@H](CN(C)S(=O)(=O)c2cn(C)cn2)Oc2ccc(NC(=O)NC3CCCCC3)cc2CC1=O	-10	77*	/	0.55
C=CC1(C)C=C2CCC3C(C)(C)C(O[C@@H]4O[C@@H](CO)[C@H](O)[C@H]4O)CCC3(C)C2CC1O[C@@H]1O[C@H](CO)[C@@H](O)[C@H](O)[C@H]1O (stereo partly specified)	/	99*	/	0.91
CCc1cc(C(c2ccc(Cl)cc2)N2CCN(CCO)CC2)c(NC(=O)c2ccccc2)s1 (stereo unspecified)	55	81*	10	-0.18
COC(=O)C[C@H]1C(C)(C)[C@H](OC(C)=O)[C@]2(O)CC3=C4CC(=O)O[C@@H](c5ccoc5)[C@]4(C)CCC3[C@@]1(C)C2=O (stereo partly specified)	-9	14	-3	8*
CCCCCC(=O)Cc1cc(O)c(O)c2c1C(=O)Oc1cc(O)c(C(=O)O)c(CCCCC)c1O2	29	75*	99*	0.55
S=C(NCc1ccco1)Nc1cccnc1	10	/	/	/
CCCCC/C=C\C/C=C\C/C=C\C/C=C\CCCCCC(=O)O	-6	-10	4	-0.062
O=C(c1nc2ccccc2[nH]1)N1CCOCC1	/	/	-2	/
COc1cc(O)cc2c1C(=O)OC(C)C2 (stereo unspecified)	6	-46	5	-0.43
SMILES	MITF inh	Hedgehog inh	BJeLR viability	YB-1 expr inh
COc1ccc(NC(=O)N(C)C[C@@H]2Oc3c(NC(=O)C4CC4)cccc3C(=O)N([C@@H](C)CO)C[C@@H]2C)cc1	-3	9	0	-0.33
C[C@@H]1CCCCO[C@@H](CN(C)C(=O)c2ccncc2)[C@@H](C)CN([C@H](C)CO)C(=O)c2cc(NS(C)(=O)=O)ccc2O1	4	-9	/	0.05
C[C@@H]1CN([C@@H](C)CO)C(=O)c2cc(NC(=O)C3CC3)ccc2O[C@@H]1CN(C)S(=O)(=O)c1ccc(Cl)cc1	2	4	2	-0.13
Cc1noc(C)c1NC(=O)Nc1ccc2c(c1)C(=O)N([C@H](C)CO)C[C@@H](C)[C@@H](CN(C)Cc1ccc(Oc3ccccc3)cc1)O2	4	67*	2	-0.47
C=C1CCC2[C@](C)(CO)[C@H](O)CC[C@@]2(C)[C@@H]1C/C=C1/C(=O)OC[C@H]1O (stereo partly specified)	28	93*	20	-0.044
C[C@H](CO)N1C[C@H](C)[C@H](CN(C)S(=O)(=O)c2ccc(Cl)cc2)Oc2c(NS(=O)(=O)c3ccc(F)cc3)cccc2C1=O	7	70*	-1	-0.11
CC[C@]1(O)C[C@H]2CN(CCc3c([nH]c4ccccc34)[C@@](C(=O)OC)(c3cc4c(cc3OC)N(C=O)[C@H]3[C@@](O)(C(=O)OC)[C@H](OC(C)=O)[C@@]5(CC)C=CCN6CC[C@]43[C@@H]65)C2)C1	38	71*	61*	0.31
c1ccc(-n2ncc3c(N4CCc5ccccc54)ncnc32)cc1	-19	-126	-3	0.26
CC1(C)CC(=O)C=C(Sc2nc3cc(Cl)ccc3s2)C1	?	?	69*	0.78
CC1=CCC[C@@H]2[C@](CCc3ccoc3)(C(=O)O)[C@H](C)CC[C@@]12C	-7	-47	-3	-0.91
C[C@H]1CN([C@@H](C)CO)C(=O)c2cc(NC(=O)CCCCCC(=O)Nc3ccccc3N)ccc2O[C@@H]1CN(C)C(=O)Nc1cccc2ccccc12	4	/	-2	0.073
C[C@H]1CN([C@@H](C)CO)C(=O)c2cccc(NC(=O)C3CC3)c2O[C@@H]1CN(C)S(=O)(=O)c1ccc(Cl)cc1	0	7	3	-0.12
CC(C)NC(=O)Nc1ccc2c(c1)C(=O)N([C@H](C)CO)C[C@@H](C)[C@@H](CN(C)Cc1ccc(-c3ccccc3)cc1)O2	-5	67*	-1	-0.1
C[C@H]1CN([C@@H](C)CO)C(=O)Cc2cc(NC(=O)Nc3ccc(C(F)(F)F)cc3)ccc2O[C@H]1CN(C)Cc1ccc(Cl)c(Cl)c1	93*	9	/	-0.038
CC1(C)O[C@@H]2[C@H](O1)[C@@H](CO)O[C@H]2n1cnc2c(N)ncnc21	-4	/	-5	-0.36
C[C@@H]1O[C@@H](O[C@H]2[C@H](O[C@H]3CC[C@@]4(C)C(CC[C@]5(C)C4CC=C4C6CC(C)(C)CC[C@]6(C(=O)O[C@@H]6O[C@H](CO[C@@H]7O[C@H](CO)[C@@H](O[C@@H]8O[C@@H](C)[C@H](O)[C@@H](O)[C@H]8O)[C@H](O)[C@H]7O)[C@@H](O)[C@H](O)[C@H]6O)CC[C@]45C)[C@]3(C)CO)OC[C@H](O)[C@@H]2O)[C@H](O)[C@H](O)[C@H]1O (stereo partly specified)	/	-8	/	-0.12
C[C@H](CO)N1C[C@H](C)[C@H](CN(C)Cc2ccc(Oc3ccccc3)cc2)Oc2ccc(NC(=O)CCN3CCOCC3)cc2C1=O	-8	49	-3	-0.49
COc1ccc2c(=O)cc(-c3ccccc3)oc2c1	-109	-41	-7	-0.14
C[C@H](CO)N1C[C@H](C)[C@H](CN(C)S(=O)(=O)c2cccs2)Oc2ncc(C#Cc3ccc(C(F)(F)F)cc3)cc2C1=O	/	/	/	6*
C[C@H]1CN([C@@H](C)CO)C(=O)c2cccc(NS(=O)(=O)c3ccc(F)cc3)c2O[C@@H]1CN(C)S(=O)(=O)c1ccc(Cl)cc1	-12	31	-1	0.17
CCSc1nccc(-c2ccc3c(c2)CCC(C)(C)O3)n1	46	78*	2	-0.36
CC(C)(C)C(=O)Nc1ccc2c(c1)C(=O)C(=O)c1ccccc1-2	97*	88*	132*	/
